Experimental data from PubChem BioAssay.
The other results are listed elsewhere or left out. The source made the active and inactive calls.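 How the source made its calls, unless noted: active means mean inhibition across three repeat runs above about 25% carried over from the earlier screen (limit read from the data); inactive means the rest.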

How the values were obtained:
[1] = tested on: TLR4-MyD88 interaction (human), BLA complementation; assay: TLR4-MyD88 association inhibitors, retest, confirmation, cell-based, HeLa CL3-4, BLA complementation, FRET ratio (AID 941); settings: CCF4 FRET ratio, at 8.4 µM, hits give high values;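 further: plate controls were DMSO only for no effect and clavulanic acid blocking BLA at full dose for full effect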
[2] = inhibitors of full-length beta-lactamase reporter, confirmation, artefact control for TLR4-MyD88 binding inhibitor project, cell-based, HeLa, full-length BLA, CCF4 FRET ratio (AID 1237;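 active means mean inhibition over three repeats above about 26% taken from the earlier screen, limit read from the data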;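 further: HeLa cells stably expressing beta-lactamase reporter as counterscreen for TLR4-MyD88 inhibitors; 0% = DMSO and 100% = clavulanic acid full inhibition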); settings: at 8.4 µM, hits give high values
[3] = target: Toll-like receptor 9 (Homo sapiens) (UniProt Q9NR96); assay: TLR9-MyD88 association inhibitors, retest, confirmation, cell-based, CHO, BLA complementation, fluorescence, triplicate (AID 540250;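 active means mean inhibition across three repeats above about 21% taken from the earlier screen, limit read from the data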;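 further: blue over green emission ratio reports constitutive TLR9 MyD88 association via BLA complementation; 0% = DMSO vehicle wells and 100% = clavulanate BLA inhibitor wells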); settings: CCF4 FRET ratio, at 4.98 µM, hits give high values
[4] = beta-lactamase reporter inhibitors in CHO cells, artefact control for TLR9-MyD88 binding inhibitor project, cell-based, fluorescence (AID 540251;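 active means mean inhibition above a 50% cutoff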;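 further: counterscreen of TLR9-MyD88 hits on CMV-driven BLA in CHO-K1 cells; 0% = DMSO alone and 100% = clavulanate blocking BLA; higher means less blue over green ratio so more BLA blockade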); settings: CHO-BLA cells, CCF4 FRET ratio, at 4.98 µM, hits give high values
[5] = CHO cell viability loss – luminescence, single concentration, cytotoxicity control for TLR9-MyD88 binding inhibitor project (AID 588336; in the data active means inhibition above about 11%); settings: TLR9-MyD88 CHO cells cytotoxicity, at 4.98 µM, hits give high values
[6] = target: Receptor-interacting serine/threonine-protein kinase 2 (Homo sapiens) (UniProt O43353); assay: NOD2-RIPK2 binding disruptors, retest, confirmation, fluorescence, CHO cells, BLA complementation, triplicate (AID 624370;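 active means mean inhibition across replicates above a set limit taken from the earlier primary screen, cut at about 21% in these data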;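 further: 0% = DMSO-only wells and the high end = clavulanate BLA-blocked wells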); settings: CCF4 FRET, at 4.98 µM, hits give high values
Sequence of Receptor-interacting serine/threonine-protein kinase 2 (Homo sapiens) (O43353 whole entry, looked up): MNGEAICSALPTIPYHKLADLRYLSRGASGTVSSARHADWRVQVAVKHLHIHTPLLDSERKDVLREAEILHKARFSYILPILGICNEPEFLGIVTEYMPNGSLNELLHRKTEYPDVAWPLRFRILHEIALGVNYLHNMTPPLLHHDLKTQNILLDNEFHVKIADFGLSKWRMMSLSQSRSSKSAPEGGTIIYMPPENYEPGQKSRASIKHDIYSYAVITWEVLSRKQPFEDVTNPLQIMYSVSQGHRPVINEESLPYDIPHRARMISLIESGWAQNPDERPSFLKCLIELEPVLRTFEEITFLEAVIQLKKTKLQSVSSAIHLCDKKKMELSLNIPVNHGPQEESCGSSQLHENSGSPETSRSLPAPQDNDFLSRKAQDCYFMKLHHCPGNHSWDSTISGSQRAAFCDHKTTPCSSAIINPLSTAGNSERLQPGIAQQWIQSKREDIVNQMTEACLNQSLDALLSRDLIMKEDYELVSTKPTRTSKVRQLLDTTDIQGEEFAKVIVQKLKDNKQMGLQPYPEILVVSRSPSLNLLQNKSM

[7] = beta-lactamase reporter inhibitors in CHO cells, confirmation, artefact control for NOD2-RIPK2 interaction inhibitor project, cell-based, CHO-K1 CMV-bla, CCF4 FRET, fluorescence (AID 624371;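 active means mean inhibition above the low-control mean inhibition plus three low-control SD, cut at about 11% in these data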;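 further: 0% = DMSO only wells and 100% = clavulanate high control wells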); settings: CCF4 FRET ratio, counterscreen, at 4.98 µM, hits give high values
[8] = STAT1 signaling activators, confirmation, cell-based, HTS, luciferase reporter (AID 1262;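 active means activation above a set limit carried over from the earlier primary STAT1 screen, cut at about 140% in these data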;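 further: simple ratio to median IFN-gamma plus DMSO wells so 0% means no light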); settings: NIH 3T3 STAT1-luciferase reporter, IFN-gamma potentiation, luminescence; at 5.7 µM; hits give high values; 100% = IFN-gamma EC80 alone, no compound
[9] = STAT3 reporter inhibitors, retest of hits, confirmation, U3A cells, luciferase, luminescence (AID 1265;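 active means inhibition above the hit cutoff computed for the primary STAT3 screen, cut at about 44% in these data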;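 further: 0% = IL-6 plus DMSO and 100% = IL-6 plus nifuroxazide control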); settings: IL-6 STAT3 luciferase reporter, at 5.7 µM, hits give high values, cell line lacks STAT1
[10] = NF-kB reporter activators, TNF-alpha stimulated, counter-screen for STAT1 activator project, cell-based, HEK293T, luciferase luminescence (AID 1306;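 active means activation above the mean of solvent-only control wells plus 3 SD, set per campaign, cut at about 130% in these data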;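 further: TNF-alpha given at a submaximal dose yielding about 80% of full reporter signal; values are well signal over median control so 100% means no change and 0% no light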); settings: at 5.7 µM, hits give high values, 100% = TNF-alpha with vehicle only
[11] = NF-kB reporter inhibitors in human cells, confirmation, counter-screen for STAT3 inhibitor project, cell-based, HEK293T, luciferase, TNF-alpha stimulus (AID 1308;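 active means inhibition above the mean of solvent-only control wells plus 3 SD, cutoff set per campaign, cut at about 13% in these data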;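 further: 0% = TNF-alpha with DMSO and 100% = TNF-alpha with MG high control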); settings: TNF-alpha induced, at 5.7 µM, hits give high values
[12] = target: Signal transducer and activator of transcription 3 (Homo sapiens) (UniProt P40763); assay: STAT3 reporter activation by STAT1 hits, confirmation, counter-screen for STAT1 activator project, U3A cells, luciferase, luminescence (AID 1316;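 active means activation above the solvent-only control well mean plus 3 SD, set per plate batch, cut at about 110% in these data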;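 further: 0% = no luminescence and 100% = median IL-6 plus DMSO wells; higher means more STAT3 reporter activation so hits are non-selective activators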); settings: IL-6, luminescence, at 5.7 µM, hits give high values, 100 = IL-6 alone, no compound effect, cells lack STAT1
[13] = STAT1 reporter inhibitors, IFN-gamma induced, confirmation, counter-screen for STAT3 inhibitor project, cell-based, NIH 3T3, luciferase luminescence (AID 1317;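 active means inhibition above the mean plus 3 SD of solvent-only control wells, limit set per screening run, cut at about 16% in these data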;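 further: 0% = DMSO with IFN-gamma and 100% = nifuroxazide control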); settings: NIH 3T3 STAT1-luciferase reporter, at 5.7 µM, hits give high values
[14] = growth loss of phage-infected RecBCD+ E. coli, confirmation, RecBCD inhibitor project, absorbance, E. coli V66, T4 gene 2 phage (AID 651982;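 active means mean inhibition over triplicates exceeding the hit threshold derived in the original primary screen, cut at about 11% in these data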); settings: E. coli V66 + T4 2- phage, growth OD; at 11.9 µM; hits give high values
[15] = E. coli viability inhibition, counter-screen for RecBCD inhibitor project, absorbance, high throughput (AID 651983; in the data active means inhibition above about 20%;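 further: E. coli strain V66 grown with compound alone and no phage infection; 0% = bacteria with DMSO vehicle only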); settings: absorbance (OD) growth, at 11.9 µM, hits give high values
[16] = growth loss of phage-infected AddAB-carrying E. coli, confirmation, counter-screen for RecBCD inhibitor project, absorbance, E. coli V3065, T4 phage (AID 651984;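 active means mean inhibition above the solvent-only control wells' mean plus 3 SD, cut at about 22% in these data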;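 further: higher means less bacterial growth from phage killing when AddAB is blocked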); settings: E. coli expressing H. pylori AddAB + T4 phage, OD growth; at 11.9 µM; hits give high values; gene 2 mutant T4, recBCD-deleted host
[17] = compounds interfering with TAMRA-BSA probe, counter-screen for TCR-CD3 interaction inhibitor project, biochemical, fluorescence, TAMRA-labeled BSA (AID 652035; in the data active means inhibition above about 23%;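 further: 0% = buffer low control and 100% = reference high control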); settings: TAMRA-labeled BSA probe fluorescence counterscreen; at 9.4 µM; hits give high values
[18] = tested on: T-cell receptor (TCR)-CD3 interaction, human; assay: TCR-CD3 interaction inhibitors, retest, confirmation, biochemical, fluorescence, TAMRA-labeled TCR probe (AID 652036; in the data active means inhibition above about 19%); settings: TAMRA-labeled TCR probe fluorescence binding assay; at 9.4 µM; hits give high values
[19] = tested on: HIV-1 integrase (multimerization); assay: HIV-1 IN multimer formation enhancers, counter-screen for LEDGF/p75 integration inhibitor project, biochemical, TR-FRET (AID 1053131; in the data active means activation above about 8.9%); settings: TR-FRET HIV-1 integrase multimerization, at 7.7 µM, hits give high values
[20] = TR-FRET optical interference artefacts, confirmation, artefact control for LEDGF/p75-dependent integration inhibitor project, biochemical, HIV-1 IN multimerization (AID 1053135;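 active means inhibition above the mean over all tested compounds plus 3 SD, which no compound reached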;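 further: 0% = integrase with antibodies and DMSO and 100% = antibodies without integrase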); settings: TR-FRET optical interference counterscreen, at 7.7 µM, hits give high values
[21] = tested on: HIV-1 integrase / human LEDGF/p75 complex; assay: inhibitors of HIV-1 IN-LEDGF/p75 DNA integration, confirmation, biochemical, TR-FRET (AID 1053136; in the data active means inhibition above about 14%); settings: TR-FRET LEDGF/p75-dependent HIV-1 integration, at 3.7 µM, hits give high values
[22] = growth loss of phage-infected E. coli expressing H. pylori AddAB, confirmation, AddAB inhibitor project, absorbance, E. coli V3065, T4 phage, triplicate (AID 488942;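 active means mean inhibition above a set limit taken from the earlier primary screen, cut at about 13% in these data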;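 further: higher means less bacterial growth since AddAB block lets phage replicate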); settings: OD, at 11.9 µM, hits give high values, T4 phage with gene 2 nonsense mutations
[23] = growth loss of RecBCD+ E. coli with mutant T4 phage, counter-screen for AddAB inhibitor project, absorbance, V66 E. coli (AID 488955;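 active means mean inhibition above the mean of solvent-only control wells plus 3 SD, cut at about 4% in these data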;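 further: optical density read after an 18 h incubation at 37 °C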); settings: OD growth, at 11.9 µM, hits give high values
[24] = bacterial viability inhibition counter-screen, confirmation, counter-screen for AddAB inhibitor project, absorbance (AID 488956; in the data active means inhibition above about 25%); settings: absorbance (AddAB counterscreen), at 11.9 µM, hits give high values
[25] = target: Peroxisome proliferator-activated receptor gamma (Homo sapiens) (UniProt P37231); assay: agonists of PPARgamma SRC-2 coactivator recruitment, confirmation, biochemical, HTS (AID 1297; in the data active means activation above about 22%;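 further: 0% = vehicle alone and 100% = reference agonist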); settings: biochemical SRC-2 recruitment by PPARgamma; at 8 µM; hits give high values
Sequence of Peroxisome proliferator-activated receptor gamma (Homo sapiens) (P37231 whole entry, looked up): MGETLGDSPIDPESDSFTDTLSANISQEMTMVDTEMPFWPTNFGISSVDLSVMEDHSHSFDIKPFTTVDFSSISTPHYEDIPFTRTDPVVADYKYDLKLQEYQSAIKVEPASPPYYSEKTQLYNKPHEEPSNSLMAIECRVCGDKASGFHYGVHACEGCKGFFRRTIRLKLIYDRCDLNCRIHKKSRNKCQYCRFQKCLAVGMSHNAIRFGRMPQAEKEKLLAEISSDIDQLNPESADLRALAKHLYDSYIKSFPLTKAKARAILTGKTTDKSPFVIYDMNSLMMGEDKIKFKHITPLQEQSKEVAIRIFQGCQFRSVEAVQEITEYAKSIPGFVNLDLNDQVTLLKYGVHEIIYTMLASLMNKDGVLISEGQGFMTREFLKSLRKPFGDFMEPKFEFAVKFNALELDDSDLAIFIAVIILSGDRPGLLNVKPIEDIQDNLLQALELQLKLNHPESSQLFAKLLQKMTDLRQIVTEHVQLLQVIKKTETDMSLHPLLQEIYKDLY

[26] = target: Peroxisome proliferator-activated receptor gamma (Homo sapiens) (UniProt P37231); assay: PPARgamma agonists recruiting SRC-1 coactivator, confirmation, biochemical (AID 1300; in the data active means activation above about 20%;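 further: 0% = vehicle wells and 100% = reference agonist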); settings: PPARgamma–SRC-1 coactivator recruitment biochemical assay; at 8 µM; hits give high values
[27] = target: Peroxisome proliferator-activated receptor gamma (Homo sapiens) + Nuclear receptor coactivator 3 (Homo sapiens) (UniProt P37231+Q9Y6Q9); assay: PPARgamma-driven SRC-3 coactivator recruitment agonists, confirmation, biochemical (AID 1301; in the data active means activation above about 24%;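 further: 0% = vehicle wells and 100% = reference agonist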); settings: biochemical PPARgamma-SRC-3 coactivator recruitment, agonist mode; at 8 µM; hits give high values
Sequence of Peroxisome proliferator-activated receptor gamma (Homo sapiens) + Nuclear receptor coactivator 3 (Homo sapiens) (P37231 whole entry, looked up): as above
Sequence of Peroxisome proliferator-activated receptor gamma (Homo sapiens) + Nuclear receptor coactivator 3 (Homo sapiens) (Q9Y6Q9 whole entry, looked up): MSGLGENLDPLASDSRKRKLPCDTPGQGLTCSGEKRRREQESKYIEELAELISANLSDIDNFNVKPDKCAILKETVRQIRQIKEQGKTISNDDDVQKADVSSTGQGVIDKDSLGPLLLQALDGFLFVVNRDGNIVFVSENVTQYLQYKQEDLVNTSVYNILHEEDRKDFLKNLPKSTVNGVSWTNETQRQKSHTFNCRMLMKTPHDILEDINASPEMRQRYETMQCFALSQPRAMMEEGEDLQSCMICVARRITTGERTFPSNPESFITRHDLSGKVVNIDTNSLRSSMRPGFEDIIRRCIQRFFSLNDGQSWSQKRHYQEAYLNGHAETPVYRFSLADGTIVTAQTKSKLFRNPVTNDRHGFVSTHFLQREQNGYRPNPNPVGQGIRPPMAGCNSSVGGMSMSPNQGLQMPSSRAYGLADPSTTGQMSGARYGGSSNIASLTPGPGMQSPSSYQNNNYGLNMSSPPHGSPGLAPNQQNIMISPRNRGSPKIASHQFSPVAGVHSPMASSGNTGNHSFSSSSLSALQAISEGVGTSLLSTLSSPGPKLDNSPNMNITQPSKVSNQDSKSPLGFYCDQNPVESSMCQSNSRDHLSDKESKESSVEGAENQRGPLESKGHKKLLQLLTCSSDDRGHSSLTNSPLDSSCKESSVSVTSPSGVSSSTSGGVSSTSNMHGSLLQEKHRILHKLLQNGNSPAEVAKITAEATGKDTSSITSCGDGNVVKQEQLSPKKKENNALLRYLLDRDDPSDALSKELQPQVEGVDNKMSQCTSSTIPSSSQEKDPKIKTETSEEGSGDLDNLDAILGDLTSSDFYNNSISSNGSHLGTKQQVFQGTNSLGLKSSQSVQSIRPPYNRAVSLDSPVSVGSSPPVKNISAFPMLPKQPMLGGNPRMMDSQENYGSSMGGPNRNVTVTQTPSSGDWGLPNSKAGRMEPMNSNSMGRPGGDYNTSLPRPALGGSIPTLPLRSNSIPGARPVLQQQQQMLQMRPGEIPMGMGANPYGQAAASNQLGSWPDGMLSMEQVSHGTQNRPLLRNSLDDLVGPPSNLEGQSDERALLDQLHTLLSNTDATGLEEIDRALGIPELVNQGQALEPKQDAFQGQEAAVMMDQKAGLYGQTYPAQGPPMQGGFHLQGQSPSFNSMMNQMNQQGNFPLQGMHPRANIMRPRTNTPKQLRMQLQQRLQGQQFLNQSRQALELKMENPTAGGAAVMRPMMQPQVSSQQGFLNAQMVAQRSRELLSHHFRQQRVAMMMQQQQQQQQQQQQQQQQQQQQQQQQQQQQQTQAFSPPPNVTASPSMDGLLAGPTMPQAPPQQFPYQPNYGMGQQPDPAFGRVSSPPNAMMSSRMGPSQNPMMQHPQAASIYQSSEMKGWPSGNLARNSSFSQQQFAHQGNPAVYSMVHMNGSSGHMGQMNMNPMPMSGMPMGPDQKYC

[28] = target: Insulin-degrading enzyme (Homo sapiens) (UniProt P14735); assay: human IDE inhibitors in live cells, confirmation, fluorescence polarization, HEK cells, FAbetaB substrate (AID 435028;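 active means mean inhibition across triplicate wells above the cutoff set by the earlier primary insulin-degrading enzyme screen, cut at about 16% in these data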;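 further: 0% = DMSO wells and 100% = 60 µM reference IDE inhibitor Ii1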); settings: FAbetaB cleavage, at 5.59 µM, hits give high values
Sequence of Insulin-degrading enzyme (Homo sapiens) (P14735 whole entry, looked up): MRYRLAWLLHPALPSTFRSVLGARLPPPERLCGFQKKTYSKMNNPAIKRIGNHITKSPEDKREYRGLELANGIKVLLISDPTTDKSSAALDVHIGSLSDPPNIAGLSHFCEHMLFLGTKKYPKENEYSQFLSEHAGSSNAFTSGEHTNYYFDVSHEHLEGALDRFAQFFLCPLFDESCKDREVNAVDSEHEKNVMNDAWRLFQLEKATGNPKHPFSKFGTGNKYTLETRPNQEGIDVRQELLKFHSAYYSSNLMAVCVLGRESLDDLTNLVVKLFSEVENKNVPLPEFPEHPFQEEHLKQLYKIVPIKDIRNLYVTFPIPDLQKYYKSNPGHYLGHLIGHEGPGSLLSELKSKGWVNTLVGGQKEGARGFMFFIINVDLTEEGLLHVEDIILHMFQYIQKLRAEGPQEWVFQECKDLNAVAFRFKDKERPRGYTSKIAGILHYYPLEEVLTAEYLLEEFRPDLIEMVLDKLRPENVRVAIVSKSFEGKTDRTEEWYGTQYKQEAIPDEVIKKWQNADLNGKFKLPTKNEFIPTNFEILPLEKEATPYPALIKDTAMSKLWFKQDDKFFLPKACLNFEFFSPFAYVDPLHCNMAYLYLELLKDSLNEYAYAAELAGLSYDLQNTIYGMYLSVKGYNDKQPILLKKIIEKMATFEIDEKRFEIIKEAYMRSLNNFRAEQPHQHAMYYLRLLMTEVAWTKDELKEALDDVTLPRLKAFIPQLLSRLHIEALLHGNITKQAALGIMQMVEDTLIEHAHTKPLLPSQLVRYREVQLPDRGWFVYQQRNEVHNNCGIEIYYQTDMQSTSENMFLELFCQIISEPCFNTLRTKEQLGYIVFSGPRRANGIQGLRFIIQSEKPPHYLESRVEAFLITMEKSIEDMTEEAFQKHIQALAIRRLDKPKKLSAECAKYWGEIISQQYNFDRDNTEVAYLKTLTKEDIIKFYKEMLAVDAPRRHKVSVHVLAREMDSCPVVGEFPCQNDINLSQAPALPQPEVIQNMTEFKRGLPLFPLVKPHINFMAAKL

[29] = cytotoxicity in HEK cells, cytotoxicity control for IDE inhibitor project, cell-based, luminescence (AID 449730; in the data active means inhibition above about 22%;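 further: 0% = vehicle wells and 100% = reference cytotoxic drug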); settings: HEK293 cytotoxicity, ATP luminescence; at 5.59 µM; hits give high values
[30] = target: Galanin receptor type 2 (Homo sapiens) (UniProt O43603); assay: GALR2 antagonists, retest of hits, confirmation, cell-based (AID 866; in the data active means inhibition above about 27%;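 further: cells stimulated with galanin at about its EC80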); settings: GALR2-expressing cells, antagonist mode, at 4 µM, hits give high values
Sequence of Galanin receptor type 2 (Homo sapiens) (O43603 whole entry, looked up): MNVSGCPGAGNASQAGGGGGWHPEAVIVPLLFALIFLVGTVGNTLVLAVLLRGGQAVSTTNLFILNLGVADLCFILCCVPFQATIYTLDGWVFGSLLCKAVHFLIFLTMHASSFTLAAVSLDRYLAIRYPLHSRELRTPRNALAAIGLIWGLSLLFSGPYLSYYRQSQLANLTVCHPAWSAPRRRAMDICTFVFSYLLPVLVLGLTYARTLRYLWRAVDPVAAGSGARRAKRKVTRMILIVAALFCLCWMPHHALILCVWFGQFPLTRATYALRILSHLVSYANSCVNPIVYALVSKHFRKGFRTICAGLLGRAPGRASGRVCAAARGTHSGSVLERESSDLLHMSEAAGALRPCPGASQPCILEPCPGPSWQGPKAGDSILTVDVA

[31] = inhibitors of NFAT-driven beta-lactamase reporter, confirmation, counter-screen for GALR2 antagonist project, CHO NFAT-bla cells, FRET readout (AID 867;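 active means inhibition above the mean inhibition across tested compounds plus 3 SD, cut at about 27% in these data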;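 further: 0% = 500 nM thapsigargin stimulated wells and 100% = unstimulated BSA only wells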); settings: thapsigargin-stimulated, at 4.2 µM, hits give high values
[32] = target: Serine protease HTRA1 (Homo sapiens) (UniProt Q92743); assay: HTRA1 protease inhibitors, retest, confirmation, biochemical, fluorescence polarization (AID 540248;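 active means mean inhibition over three repeats above a set limit taken from the earlier primary screen, cut at about 37% in these data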;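 further: 0% = HTRA1 with DMSO and 100% = wells lacking HTRA1; inhibitors block probe binding so polarization drops and inhibition rises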); settings: recombinant HTRA1, FP-rhodamine activity-based probe, at 5.96 µM, hits give high values

O=C1NC(=O)C2C1C(c1ccc([N+](=O)[O-])cc1)=NN2Cc1ccccc1 (stereo unspecified)
inactive: inhibition [4] 25.6% | inhibition [5] 4.55%
active: inhibition [1] 25.8% | inhibition [2] 42.9% | inhibition [3] 25.8% | inhibition [6] 49.4% | inhibition [7] 51.9%

Cc1ccc2cc3cc(C(=O)N4CCCCCC4)oc3nc2c1
active: activation (% of control) [8] 224% | activation (% of control) [12] 137%
inactive: inhibition [9] 7.37% | activation (% of control) [10] 120% | inhibition [11] -42% | inhibition [13] -140%

O=C(NNC(=O)c1ccccc1O)c1ccccc1O
active: inhibition [14] 25.8% | inhibition [15] 26.4% | inhibition [16] 38.9% | inhibition [18] 37.8% | inhibition [21] 62.9%
inactive: inhibition [17] 2.97% | activation [19] 0.99% | inhibition [20] -4.93%

C=CC1=C(C(=O)O)N2C(=O)[C@@H](NC(=O)/C(=N/OCC(=O)O)c3csc(N)n3)[C@H]2SC1
active: inhibition [22] 102% | inhibition [23] 100% | inhibition [24] 101% | inhibition [14] 100% | inhibition [15] 101% | inhibition [16] 101% | inhibition [18] 20% | activation [19] 42.3% | inhibition [21] 90.4%
inactive: inhibition [17] 6.41% | inhibition [20] -213%

CCN(CC)c1ccc2oc(=O)c(C)nc2c1
inactive: inhibition [1] 4.42% | inhibition [2] 4.01% | activation [25] 7.05% | activation [26] 6.29% | activation [27] 3.97%

CC(C)c1ccc(NC(=O)NC2CCCCC2)cc1
inactive: activation (% of control) [10] 128%
active: activation (% of control) [8] 191% | activation (% of control) [12] 129%

Cc1ccc(Cc2cnc(N)s2)o1
inactive: inhibition [17] 0.16% | inhibition [18] 2.57% | activation [19] 6.28% | inhibition [20] -22.6% | inhibition [21] 10.6%

O=C(/C=C/c1ccc(N2CCOCC2)cc1)c1ccccc1
active: inhibition [2] 45.8% | inhibition [6] 29% | inhibition [7] 31.2%
inactive: inhibition [1] 21.1% | inhibition [28] 14.1% | inhibition [29] 15.4%

Cc1ccccc1NCC(=O)N/N=C\c1ccc([N+](=O)[O-])s1
inactive: inhibition [17] 1.19% | inhibition [18] 7.69% | activation [19] -0.2% | inhibition [20] 1.03% | inhibition [21] -2.15%

CCc1ccc2c(c1)C1(NN=C(c3ccccc3)S1)C(=O)N2 (stereo unspecified)
active: inhibition [32] 63.9%
inactive: inhibition [30] 24.4% | inhibition [31] 24.7% | inhibition [1] 13.3% | inhibition [2] 19.7%
